# Source: PubChem BioAssay
# HP1b chromo inh – blocks HP1-beta chromodomain binding to methylated histone tails. AlphaScreen HP1-beta / biotin-H3K9me3 peptide binding. AID 540317. Potency, µM (series often up to 114 µM), usual class: inhibitors. P83916. 390,000 compounds, 0.56% hits; further: nearly all actives have a fitted effect of over 70% in size
#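 Compound inhibition of the preformed complex between 50 nM HP1-beta and 50 nM biotinylated H3K9me3 peptide was read by AlphaScreen. Buffer was PBS pH 7.4 with 0.01% Tween-20. Incubations ran 30 min at room temperature, with 10 ug/mL donor/acceptor beads.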
# G9a block – inhibitors of human histone lysine methyltransferase G9a; Q96KQ7; G9a H3K9 monomethylation, AlphaScreen, 2 h; Potency, µM (doses to about 102 µM), most hits filed as inhibitors; 350,000 compounds, 8.8% hits; AID 504332; further: nearly all actives have a fitted effect of over 75% in size
#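 Enzyme 20 nM + cpd, 15 min RT; add b-H3K9 pep 500 nM / SAM 20 uM; 2 h RT; anti-H3K9me1 Ab 0.5 ug/mL + SA donor / anti-rabbit acceptor beads 20 ug/mL each, 10 min; AlphaScreen read.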
# JMJD2A Tudor – blocks the human JMJD2A Tudor domain | O75164 | AlphaScreen JMJD2A-Tudor / H3K4me3 peptide binding | Potency, µM (highest dose often 114 µM), actives largely listed as inhibitors | 390,000 compounds, 4.4% hits; further: nearly all actives have a fitted effect of over 50% in size
# Target sequence (O75164 whole entry, looked up, the tested form may be a part): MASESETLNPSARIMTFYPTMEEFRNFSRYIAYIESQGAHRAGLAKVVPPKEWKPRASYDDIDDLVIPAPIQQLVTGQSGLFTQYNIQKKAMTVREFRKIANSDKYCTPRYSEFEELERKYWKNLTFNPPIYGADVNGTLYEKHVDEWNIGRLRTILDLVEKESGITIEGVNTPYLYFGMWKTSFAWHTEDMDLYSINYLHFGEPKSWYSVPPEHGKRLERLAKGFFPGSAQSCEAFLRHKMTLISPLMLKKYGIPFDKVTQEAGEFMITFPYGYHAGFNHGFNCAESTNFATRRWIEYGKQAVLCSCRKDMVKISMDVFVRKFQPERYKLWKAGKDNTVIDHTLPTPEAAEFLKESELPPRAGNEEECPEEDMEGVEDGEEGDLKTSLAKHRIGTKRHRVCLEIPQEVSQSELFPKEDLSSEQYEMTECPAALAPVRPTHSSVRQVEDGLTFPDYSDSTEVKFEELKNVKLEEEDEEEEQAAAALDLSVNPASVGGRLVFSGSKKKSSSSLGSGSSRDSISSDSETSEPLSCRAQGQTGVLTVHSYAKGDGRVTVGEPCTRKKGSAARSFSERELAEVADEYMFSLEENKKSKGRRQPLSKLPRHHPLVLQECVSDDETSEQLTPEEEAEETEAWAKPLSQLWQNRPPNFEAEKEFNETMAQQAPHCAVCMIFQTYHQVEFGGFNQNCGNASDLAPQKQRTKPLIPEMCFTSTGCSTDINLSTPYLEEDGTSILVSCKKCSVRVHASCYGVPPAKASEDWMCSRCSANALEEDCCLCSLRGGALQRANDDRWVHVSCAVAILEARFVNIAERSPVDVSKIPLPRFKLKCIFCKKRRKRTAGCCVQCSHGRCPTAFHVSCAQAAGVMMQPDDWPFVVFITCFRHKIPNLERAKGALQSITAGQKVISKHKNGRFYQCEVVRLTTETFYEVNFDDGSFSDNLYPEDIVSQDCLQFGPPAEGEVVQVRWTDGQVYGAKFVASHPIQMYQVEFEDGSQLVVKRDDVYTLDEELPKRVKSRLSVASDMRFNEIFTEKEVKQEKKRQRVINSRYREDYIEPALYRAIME
# Six1-Eya2 inh – inhibitors of human Six1/Eya2 interaction; AID 651725; activity change, % (concentration not given with the values); AlphaScreen GST-Six1/His-Eya2 binding, biochemical; stronger effect = lower value; 360,000 compounds, 0.56% hits; Q15475+O00167; in the data active means activity change below about -65%; inconclusive means mostly about -30% to -63%
#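 Compounds are tested against tagged Six1 and Eya2 proteins bridged by glutathione donor and nickel acceptor beads; after a one-hour incubation at 37 °C without light, AlphaScreen emission is recorded.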
# CtBP-E1A inh – inhibitors of CtBP/E1A interaction; activity change, % (no concentration beside the values); AlphaScreen GST-E1A/His-CtBP binding, 1536-well; stronger effect = lower value; 340,000 compounds, 0.49% hits; AID 651724; in the data active means activity change below about -65%; inconclusive means mostly about -30% to -63%
#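 In 5 uL wells, 23 nL compound meets equimolar GST-E1A and His-CtBP (5X stock 125 nM each) for 2 h, 37 °C. Beads (5X, 50 ug/mL) then 1 h, 37 °C, dark.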
# BAZ2B inh – inhibitors of human BAZ2B bromodomain; AlphaScreen BAZ2B-H3K14Ac peptide displacement; Q9UIF8; 360,000 compounds, 4.4% hits; Potency, µM (doses to about 114 µM), usual class: inhibitors; further: nearly all actives have a fitted effect of over 60% in size
#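 Compounds, titrated to a top concentration of 110 uM, were incubated 30 min at room temperature with preformed BAZ2B/acetyl-K14 H3 peptide complex (50 nM each). Proximity signal was measured by AlphaScreen after 20 min with beads.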
# Hits are given with their value; . = inactive; ? = inconclusive; / = not tested or not shown; [ ] = another dose, or the depositor's remark. An excerpt weighted towards active compounds, which were near 10% of everything screened. Unless noted, the call rests on the fitted dose curve; in most records, active means well fitted inhibition curve with a large enough effect; inconclusive means small, poorly fitted or top-dose-only effect; inactive means no such curve, though single readings can be large or run the other way.
SMILES,HP1b chromo inh,G9a block,JMJD2A Tudor,Six1-Eya2 inh,CtBP-E1A inh,BAZ2B inh
Cc1ccc(-c2nnc(C3CCN(S(=O)(=O)c4ccc(C)c(C)c4)CC3)o2)cc1,.,?,.,/,/,.
CCOC(=O)c1c(NC(=O)c2cc(-c3cccc(Cl)c3)on2)sc(C(C)=O)c1C,71µM,14µM,.,/,/,.
CCOC(=O)C1(C)CCCN(C(=O)c2cccc(OC(F)(F)F)c2)C1 (centres undefined),/,/,/,.,.,/
Cc1ccc(Nc2nc(-c3ccc(C)cc3)c(CC(=O)O)s2)cc1,.,35µM,?,.,.,?
CCc1nc(-c2cc(S(=O)(=O)N3CCN(c4ccc(F)cc4)CC3)ccc2OC)no1,.,?,.,/,/,.
Cc1nc(N2CCCCC2)sc1C(=O)c1ccc(SCCO)c([N+](=O)[O-])c1,?,40µM,13µM,.,.,40µM
N#CC(c1ccccn1)c1ncc(C(F)(F)F)cc1Cl (centres undefined),.,.[12.7 µM],.,.,.,.
COCCNS(=O)(=O)c1ccc(SC)cc1,.,.,.,.,.,.
CC1CCN(C(=O)CSc2nncn2-c2ccccn2)CC1,.,7.08µM,.,.,.,.
COc1ccc(C(CNC(=O)c2ccc(-c3ccccc3Cl)o2)N2CCOCC2)cc1 (centres undefined),.,44.7µM,.,.,.,?
Cn1nc(C(=O)Nc2ccc(S(=O)(=O)N3CCOCC3)cc2)c2ccccc2c1=O,.,.[12.7 µM],.,.,.,.
COc1cc(C(=O)OCC(=O)NC2CC2)ccc1OCCC(C)C,.,.[12.7 µM],.,.,/,.
Cc1ccc(CNCc2ccccc2Cl)cc1,.,.,.,.,.,.
COc1ccc(C)cc1NC(=O)CCn1nc(C)cc1C,.,.,?,/,/,50µM
COc1cc(OC)cc(C(=O)N2CCN(C(=O)c3ccc(-c4ccccc4)cc3)CC2)c1,.,?,.,.,.,.
Cc1ccc(/C=N/n2c(C3CCCCC3)n[nH]c2=S)cc1,.,10µM,?,.,.,.
CCCCc1nnc(NC(=O)CN2C(=O)c3ccccc3C2=O)s1,.,.,.,.,.,.
Cc1ccc(-c2ccc(CCC(=O)O)n2NC(=O)c2cccs2)cc1,.,?,.,.,.,11µM
O=C(COC(=O)c1ccccc1Nc1ccccc1)NCc1ccccc1Cl,.,.,.,.,.,.
c1ccc(C2(CNc3ccccn3)CCCC2)cc1,.,50µM,.,.,.,.
CC(=O)Oc1ccc(C(=O)[C@H]2[C@H]3C(=O)N(c4cccc5ccccc45)C(=O)[C@H]3[C@@H]3C=CC=NN32)cc1,.,?,?,?,.,?
O=c1cc(O)nc(SC23CC4CC(CC(C4)C2)C3)[nH]1,.,45µM,.,.,.,.
Cc1ccc(NS(=O)(=O)c2ccc3c(ccn3C)c2)cc1C,/,/,.,/,/,/
O=C(Nc1ccc(F)cc1)c1ccc2c(c1)NC(=O)c1ccccc1S2,.,.,.,/,/,.
COc1ccc(C(=O)NCC(c2ccc(N(C)C)cc2)N2CCc3ccccc32)cc1OC (centres undefined),?,25µM,20µM,/,/,20µM
SMILES,HP1b chromo inh,G9a block,JMJD2A Tudor,Six1-Eya2 inh,CtBP-E1A inh,BAZ2B inh
O=C(NNC(=O)C1C2CCCCC21)c1coc(=O)c(Br)c1 (centres undefined),.,45µM,.,.,.,?
COc1ccc(C2=Nn3c(nnc3-c3ccccc3C)SC2)cc1OC,/,/,.,/,/,/
O=C(/C=C/c1ccccc1)N/C(=C/c1ccccc1)C(=O)Nc1ccc(C(=O)O)cc1,.,.,50µM,.,.,.
CCOc1ccc(OCC)c(S(=O)(=O)NNC(=O)c2c(C)nc3ccccn23)c1,.,?,?,.,.,.
Cc1cccc(NC(=O)c2sc3nc(N4CCOCC4)c4c(c3c2N)CC(C)(C)OC4)c1,.,.,.,/,/,.
Cc1c(CCC(=O)O)c(=O)n2c([nH]c3ccccc32)c1C#N,.,2.2µM,.,.,.,.
CCCCCn1c(=O)[nH]c2cc(C(=O)N3CCN(c4cccc(Cl)c4)CC3)ccc2c1=O,.,.,.,/,/,.
CS(=O)(=O)N1CCN(c2ccc(NC(=O)C(c3ccccc3)c3ccccc3)cc2)CC1,.,8.91µM,.,.,.,.
COc1cc(-c2nn3c(-c4cc(-c5ccccc5)n[nH]4)nnc3s2)cc(OC)c1OC,.,/,.,/,/,/
CC1CCc2c(sc3nc(-c4cc5cc(Br)ccc5oc4=O)[nH]c(=O)c23)C1 (centres undefined),.,.,.,/,/,.
COc1cccc(-c2sc3ccccc3c2-c2ccc(OCCN(C)C)cc2)c1,?,/,44.7µM,.,?,/
O=C(CCC(=O)Nc1cccc(Cl)c1)N/N=C/c1cc([N+](=O)[O-])ccc1O,.,.,.,?,.,.
Nc1cc(N)c(OCC(F)(F)F)cc1OCC(F)(F)F,?,50µM,?,.,.,?
N#C/C(=C/c1ccc(N2CCCCCC2)o1)c1cccc(F)c1,?,?,40µM,.,.,?
c1ccc2c(CN3CCCCC3)csc2c1,.,.,.,.,.,.
COc1ccc(C2C=C(c3ccc(Br)s3)Nc3ncnn32)cc1OC (centres undefined),/,11µM,/,/,/,?
Cc1cc(N=CC2=C(O)CC(C)(C)CC2=O)no1,.,.,79µM,.,.,/
Cc1c2oc3c(C)ccc(C(=O)N[C@@H]4C(=O)N[C@H](C(C)C)C(=O)N5CCC[C@H]5C(=O)N(C)CC(=O)N(C)[C@@H](C(C)C)C(=O)O[C@@H]4C)c3nc-2c(C(=O)N[C@@H]2C(=O)N[C@H](C(C)C)C(=O)N3CCC[C@H]3C(=O)N(C)CC(=O)N(C)[C@@H](C(C)C)C(=O)O[C@@H]2C)c(N)c1=O,/,11.2µM,/,/,/,/
S=C(NCc1ccco1)N1CCN(c2cccc(Cl)c2)CC1,.,?,.,.,.,.
CCOc1ccc(S(=O)(=O)NCc2ccncc2)cc1NC(=O)c1ccccc1,.,56µM,.,.,.,.
